Here are results for 19 compounds from PubChem BioAssay (NCATS).

Inconclusive results are not listed. Unmarked numbers belong to inactive results. Activity calls are given as the source filed them. The call rests on the fitted dose curve; in most records, active means well fitted inhibition curve with a large enough effect; inconclusive means small, poorly fitted or top-dose-only effect; inactive means flat fitted curve, though single readings scatter.

Assay [1] addresses Glutathione peroxidase 1 (Homo sapiens) (UniProt P07203). The assay is described as follows: Primary qHTS Assay for Inhibitors of Recombinant Selenoprotein Glutathione Peroxidase 1 (GPX1) (AID 1845191). Further: nearly all actives have a fitted effect of over 65% in size. On activity, negative = inhibition: on the % scale 0 is the no-effect control and ±100 the full control effect. In outline: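 GR-coupled readout: NADPH consumption tracked by fluorescence, ex 340/em 450 nm, at t=0 and after 15 min at RT. Final mix 10 nM GPX1, 1 mM GSH, 0.5 mM CHP, 0.5 mM NADPH, 100 nM GR, 0.01% BSA, following 30 min enzyme–compound preincubation.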
On the technique in general: Quantitative high-throughput screening tests each substance at several concentrations.

The target in assay [2] is Phospholipid hydroperoxide glutathione peroxidase GPX4 (Homo sapiens) (UniProt P36969). The assay is described as follows: Primary qHTS Assay for Inhibitors of Recombinant Selenoprotein Glutathione Peroxidase 4 (GPX4) (AID 1845192). Further: nearly all actives have a fitted effect of over 65% in size. Further: potency means the concentration at half of the fitted maximal effect. In outline: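 Steps: GPX4 plus compound, 30 min RT; add GR/GSH/NADPH master mix; start with cumene hydroperoxide; read 340/450 nm fluorescence at 0 and 15 min. Finals were 200 nM GPX4, 1 mM GSH, 0.5 mM CHP, 0.5 mM NADPH, 100 nM GR.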
Phospholipid hydroperoxide glutathione peroxidase GPX4 (Homo sapiens), sequence (P36969 whole entry, looked up): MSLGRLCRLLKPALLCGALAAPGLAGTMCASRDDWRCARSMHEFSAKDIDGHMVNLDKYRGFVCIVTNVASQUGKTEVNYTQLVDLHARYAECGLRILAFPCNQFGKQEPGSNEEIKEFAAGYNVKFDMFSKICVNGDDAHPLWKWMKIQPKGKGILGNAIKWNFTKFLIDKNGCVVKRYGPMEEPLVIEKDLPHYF

Assay [3] in a line: qHTS profiling for inhibitors of Plasmodium falciparum proliferation (AID 504749).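 Further: 0% = DMSO vehicle and full inhibition = artemisinin control; nearly all actives have a fitted effect of over 60% in size.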 Conditions: P. falciparum in erythrocytes, SYBR Green DNA, 72 h. In outline:
(§1)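 SYBR Green fluorescence (ex 485 nm, em 535 nm) reports parasite DNA after 72 h compound exposure of infected red cells at 0.3% parasitemia, 2.5% hematocrit; signal normalized to 0.29 uM artemisinin and vehicle wells.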

For the next assay, the system named is 3D7. The description is as above. Conditions: P. falciparum in erythrocytes, SYBR Green DNA, 72 h; series mostly up to 28.7 µM. The procedure, abridged: as §1
In a further assay the test system is 7G8. The assay is described as above. To be noted: P. falciparum in erythrocytes, SYBR Green DNA, 72 h; series mostly up to 28.7 µM. The procedure, abridged:
as §1

The next assay deals with AA1029. The description is as above. To be noted: P. falciparum in erythrocytes, SYBR Green DNA, 72 h; series mostly up to 28.7 µM. The procedure, abridged:
as §1

For another assay, the system named is AS120. Described as above. Conditions: P. falciparum in erythrocytes, SYBR Green DNA, 72 h; series mostly up to 28.7 µM. The procedure, abridged:
as §1

The next assay has as its system ATS189. The assay is described as above. To be noted: P. falciparum in erythrocytes, SYBR Green DNA, 72 h; series mostly up to 28.7 µM. The procedure, abridged: as §1
[4] abbreviates: at 28.7 µM (top of the series), parasite line A.
[5] abbreviates: at 28.7 µM (top of the series), parasite line B.
Setting [6] is: at 12.8 µM (top of the series), parasite line A.
Setting [7] is: at 12.8 µM (top of the series), parasite line B.

Glutathione peroxidase 1 (Homo sapiens), sequence (P07203 whole entry, looked up): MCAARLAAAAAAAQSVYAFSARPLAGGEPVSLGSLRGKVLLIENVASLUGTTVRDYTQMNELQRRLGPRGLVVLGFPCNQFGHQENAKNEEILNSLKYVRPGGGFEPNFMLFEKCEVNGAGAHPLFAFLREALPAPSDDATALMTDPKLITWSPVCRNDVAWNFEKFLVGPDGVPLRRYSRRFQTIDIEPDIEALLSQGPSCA

Take `CC(C)CCCC(C)CCCC(C)CCCCC(C)CCCC(C)CCCC(C)C` (stereo unspecified): the Potency result (in assay [1]; in assay [2]; with 3D7; in the assay with 7G8; in the assay on AA1029; in the assay on AS120) was “inactive” each time. In addition, the Potency result with ATS189 was “inactive”. Moreover, the activity, negative = inhibition was -0.284% in assay [3] (setting [4]) and 17.5% in assay [3] (setting [5]).
In the case of `Cc1c(N(C)C)c(=O)n(-c2ccccc2)n1C`, the Potency result (in assay [1]; in assay [2]; with 3D7; with 7G8; with AA1029; in the assay on AS120) was “inactive” throughout. For the same compound, in the assay with ATS189, the Potency result was “inactive”. Moreover, the activity, negative = inhibition was 13.7% in assay [3] (setting [4]) and 18.1% in assay [3] (setting [5]).
On to `c1ccc2[nH]ccc2c1`, for which the Potency result (in assay [1]; in assay [2]; with 3D7; in the assay with 7G8; in the assay with AA1029; in the assay with AS120) was “inactive” each time. In the assay on ATS189, the Potency entry was “inactive”. The activity, negative = inhibition was 15.1% in assay [3] (setting [4]) and 19.4% in assay [3] (setting [5]).
Regarding `O=C(/C=C/c1ccccc1)OCc1ccccc1`, the Potency result (in assay [1]; in assay [2]; with 3D7; in the assay with 7G8; in the assay on AA1029; with AS120) was “inactive” in each case. Further, the Potency result in the assay on ATS189 is “inactive”. Also, the activity, negative = inhibition in assay [3] (setting [4]) was 4.66%; in assay [3] (setting [5]), -29.4%.
As for `NC(N)=NCCN1CCCCCCC1`, the outcome in assay [1] was “inactive [at 0.4 µM]”; in assay [2] it was “inactive [at 0.409 µM]”. In addition, the activity, negative = inhibition in assay [3] (setting [6]) is 4.56%; in assay [3] (setting [7]), 10.2%. The Potency entry with 3D7, in the assay on 7G8, in the assay with AA1029, with AS120 and in the assay with ATS189 was “inactive” each time.
Turning to `NC(=O)CC[C@@H](N)C(=O)O`, the Potency entry (in assay [1]; in assay [2]; in the assay with 3D7; in the assay with 7G8; in the assay on AA1029; in the assay on AS120) was “inactive” throughout. The Potency entry with ATS189 was “inactive”. Also, the activity, negative = inhibition in assay [3] (setting [4]) was 3.38%; in assay [3] (setting [5]) it was 6.23%.
For the compound `CCCCCCCC(=O)OCC(O)CO` (stereo unspecified), the Potency entry (in assay [1]; in assay [2]; with 3D7; in the assay with 7G8; in the assay on AA1029; in the assay on AS120) was “inactive” in each case. For the same compound, the Potency result in the assay on ATS189 was “inactive”. The activity, negative = inhibition in assay [3] (setting [4]) was 0.997%; in assay [3] (setting [5]), -8.07%.
With `CCCCOC(=O)c1ccc(N)cc1`, the Potency result (in assay [1]; in assay [2]; with 3D7; in the assay on 7G8; in the assay with AA1029; in the assay on AS120) was “inactive” each time. Moreover, the Potency entry with ATS189 is “inactive”. The activity, negative = inhibition in assay [3] (setting [4]) is 5.58%; in assay [3] (setting [5]), 10.8%.
Regarding `CC(C)(C)C(=O)OCOC(=O)[C@@H]1N2C(=O)[C@@H](NC(=O)[C@H](N)c3ccccc3)[C@H]2SC1(C)C`, the Potency result (in assay [1]; in assay [2]; in the assay on 3D7; in the assay on 7G8; in the assay with AA1029; in the assay with AS120) was “inactive” throughout. Further, the Potency entry in the assay with ATS189 is “inactive”. In addition, the activity, negative = inhibition in assay [3] (setting [6]) is -1.26%; in assay [3] (setting [7]) it was -15.3%.
On to `CCN(CC)C(=O)c1cccc(C)c1`, for which the Potency entry (in assay [1]; in assay [2]; with 3D7; in the assay on 7G8; in the assay with AA1029; in the assay with AS120) was “inactive” throughout. For the same compound, the Potency entry in the assay with ATS189 was “inactive”. Further, the activity, negative = inhibition in assay [3] (setting [4]) was 7.82%; in assay [3] (setting [5]) it was 6.22%.
Take `CCCCC1(COC(=O)CCC(=O)O)C(=O)N(c2ccccc2)N(c2ccccc2)C1=O`: the Potency result (in assay [1]; in assay [2]; with 3D7; in the assay with 7G8; in the assay with AA1029; in the assay with AS120) was “inactive” each time. Also, the Potency result with ATS189 is “inactive”. Further, the activity, negative = inhibition in assay [3] (setting [6]) is 7.36%; in assay [3] (setting [7]) it was 2.05%.
For `CC1CC(OC(=O)c2ccccc2O)CC(C)(C)C1` (stereo unspecified), the Potency result (in assay [1]; in assay [2]; with 3D7; in the assay on 7G8; in the assay on AA1029; in the assay on AS120) was “inactive” each time. Besides, the Potency entry in the assay with ATS189 is “inactive”. For the same compound, the activity, negative = inhibition in assay [3] (setting [4]) was -5.75%; in assay [3] (setting [5]), 14.6%.
Regarding `CC(=O)NCc1c(I)c(NC(C)=O)c(I)c(C(=O)O)c1I`, the Potency entry (in assay [1]; in assay [2]; in the assay on 3D7; with 7G8; in the assay with AA1029; with AS120) was “inactive” throughout. For the same compound, the Potency entry in the assay on ATS189 was “inactive”. In addition, the activity, negative = inhibition in assay [3] (setting [4]) was 10.9%; in assay [3] (setting [5]), 6.96%.
For the compound `CCCCCCCCCCCCCCCCC(C(=O)O)C(O)(CC(=O)O)C(=O)O` (stereo unspecified), the Potency entry (in assay [1]; with 3D7; with 7G8; in the assay with AA1029; in the assay with AS120; in the assay with ATS189) was “inactive” in each case. In assay [2], the Potency is 4.47 µM (active). For the same compound, the figures for the activity, negative = inhibition in assay [3] (setting [4]) and in assay [3] (setting [5]) were 13.1% and 1.49%, respectively.
Consider `NCC1CCC(C(=O)Oc2ccc(CCC(=O)O)cc2)CC1` (stereo unspecified), for which the Potency entry (in assay [1]; in assay [2]; in the assay on 3D7; with 7G8; in the assay with AA1029; in the assay on AS120) was “inactive” throughout. The Potency result in the assay on ATS189 is “inactive”. For the same compound, the activity, negative = inhibition in assay [3] (setting [4]) is -0.969%; in assay [3] (setting [5]), 4.31%.
On to `CC(C)c1cc2c(cc1S(=O)(=O)O)[C@@]1(C)CCC[C@@](C)(C(=O)O)[C@@H]1CC2`, for which the Potency result (in assay [1]; in assay [2]; with 3D7; in the assay on 7G8; with AA1029; with AS120) was “inactive” in each case. The Potency result in the assay with ATS189 was “inactive”. Further, the figures for the activity, negative = inhibition in assay [3] (setting [4]) and in assay [3] (setting [5]) were 12.2% and -0.445%, respectively.
On to `Cc1cc(C)nc(NS(=O)(=O)c2ccc(N)cc2)n1`, for which the Potency result (in assay [1]; in assay [2]; in the assay on 3D7; in the assay on 7G8; with AA1029; in the assay with AS120) was “inactive” each time. Further, the Potency entry with ATS189 is “inactive”. Besides, the activity, negative = inhibition in assay [3] (setting [4]) was 7.93%; in assay [3] (setting [5]), 10.9%.
For `COc1ccc(O)cc1`, the Potency result (in assay [1]; in assay [2]; in the assay with 3D7; in the assay on 7G8; in the assay with AA1029; with AS120) was “inactive” each time. For the same compound, in the assay on ATS189, the Potency result is “inactive”. The values for the activity, negative = inhibition in assay [3] (setting [4]) and in assay [3] (setting [5]) were -6.25% and -15.4%, respectively.
Take `COC(=O)c1cccnc1`: the Potency result (in assay [1]; in assay [2]; in the assay with 3D7; in the assay with 7G8; with AA1029; with AS120) was “inactive” throughout. The Potency result in the assay on ATS189 is “inactive”. Besides, the activity, negative = inhibition was 7.8% in assay [3] (setting [4]) and 16.6% in assay [3] (setting [5]).
